# Screening results (PubChem BioAssay)
# RXFP1 ag – agonists of human relaxin receptor RXFP1. HEK293T-RXFP1 cAMP TR-FRET, 30 min; response scale: percent of porcine relaxin response, buffer zero. Potency, µM (titrated, usually from 57.5 µM), inactives show top-dose activation, most hits filed as activators. 0.3% of 370,000 active; further: potency means the concentration at half of the fitted maximal effect; on the % scale 0 is the no-effect control and ±100 the full control effect; nearly all actives have a fitted effect of over 60% in size
# Target sequence (Q9HBX9 whole entry, looked up): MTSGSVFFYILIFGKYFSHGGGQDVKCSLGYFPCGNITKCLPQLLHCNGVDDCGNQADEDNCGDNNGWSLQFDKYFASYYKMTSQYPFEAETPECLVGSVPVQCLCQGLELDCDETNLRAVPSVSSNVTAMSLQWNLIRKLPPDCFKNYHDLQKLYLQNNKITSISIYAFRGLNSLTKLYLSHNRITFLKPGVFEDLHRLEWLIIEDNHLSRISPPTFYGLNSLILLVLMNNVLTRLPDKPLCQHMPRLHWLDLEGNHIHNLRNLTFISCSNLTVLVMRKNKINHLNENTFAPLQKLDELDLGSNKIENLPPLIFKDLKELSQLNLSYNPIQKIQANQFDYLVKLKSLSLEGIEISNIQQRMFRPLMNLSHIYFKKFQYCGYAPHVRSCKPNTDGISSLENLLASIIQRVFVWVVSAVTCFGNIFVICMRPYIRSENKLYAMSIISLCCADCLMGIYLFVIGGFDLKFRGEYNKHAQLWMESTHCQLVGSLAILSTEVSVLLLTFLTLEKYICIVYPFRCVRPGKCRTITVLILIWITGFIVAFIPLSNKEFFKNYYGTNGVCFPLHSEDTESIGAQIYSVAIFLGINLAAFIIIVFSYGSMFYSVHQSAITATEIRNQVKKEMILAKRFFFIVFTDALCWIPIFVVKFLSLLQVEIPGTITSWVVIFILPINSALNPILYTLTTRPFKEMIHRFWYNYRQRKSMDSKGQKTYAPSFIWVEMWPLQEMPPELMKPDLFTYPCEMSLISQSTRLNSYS
#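 cAMP rise read by TR-FRET after 30 min, 37C compound exposure (up to 58 uM) in RXFP1-transfected HEK293 cells with Ro 20174 present. EC50 from Hill-equation fits, with 29 nM porcine relaxin as 100% and buffer as basal.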
# NPSR antagonist – antagonists of human neuropeptide S receptor cAMP signaling | CHO-NPSR cells, cAMP TR-FRET, antagonist mode | Q6W5P4 | Potency, µM (highest dose often 38.3 µM), without a hit: at the top dose activity change, negative = inhibition, hits mostly inhibitors | 1% of 220,000 active; further: potency means the concentration at half of the fitted maximal effect; on the % scale 0 is the no-effect control and ±100 the full control effect; nearly all actives have a fitted effect of over 50% in size
# TCR act – activators of T cell receptors; primary human leukocytes, anti-CD3, IL-2 HTRF, 48 h; Potency, µM (highest dose often 9.22 µM), inactives show at the top dose activation of IL-2 secretion, most hits filed as activators; 330,000 tested, under 10 active; AID 504894; further: % of control where 0% means no effect
#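 48 hr co-incubation of compounds, a-CD3 beads and primary human leukocytes; IL-2 quantified homogeneously by HTRF with anti-IL-2 K and d2 conjugates.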
# RXFP1 antagonist – RXFP1 (human) relaxin receptor antagonism. HEK293-RXFP1, relaxin-stimulated cAMP HTRF, 30 min; stronger effect = lower value. AID 1259400. activity change, negative = inhibition, % at 57.5 µM. 0.59% of 350,000 active;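 active means activity change of -60% or lower, but not beyond a set lower limit; inconclusive means change between -60% and -40%, or beyond the set limit; inactive means change above -40%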; further: on the % scale 0 is the no-effect control and ±100 the full control effect
# TSHR antagonist – antagonists of human thyroid stimulating hormone receptor | TSHR-expressing cells, TSH-stimulated cAMP HTRF, 2 h; stronger effect = lower value | activity change, negative = inhibition, % at 11.5 µM | 0.2% of 330,000 active | AID 504810;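 active means activity change below a set negative limit, meaning inhibition stronger than a set level, cut at about -70% in these data; inconclusive means activity change between two set negative limits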; further: on the % scale 0 is the no-effect control and ±100 the full control effect
#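 TSHR-expressing cells were treated with compounds, then stimulated with TSH at EC80 (4nM final) for 2 hours at 37 deg C. Cellular cAMP was measured by HTRF competition between lysate cAMP and cAMP-d2 for a cryptate-labelled anti-cAMP antibody.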
# PTHR1 agonist – activates the human parathyroid hormone receptor PTHR1; Q03431; HEK293 GP2 PTHR1 cells, GloSensor cAMP luminescence, 1 h; Potency, µM (series often up to 115 µM), without a hit: top-dose activation, actives largely listed as activators; 0.075% of 410,000 active; further: potency means the concentration at half of the fitted maximal effect; nearly all actives have a fitted effect of over 55% in size
#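 HEK-293-derived GP2 cells expressing PTHR1 and a GloSensor cAMP reporter, 3,000/well, plated overnight, given luciferin plus IBMX (each 0.5 mM as added) for 1 h at 37 °C, then compound for 1 h at 37 °C. Luminescence was read after 15 min at room temperature.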
# * hit, by the source's call; i = inactive; ? = inconclusive; . = not tested or not shown; ! = not active in a repeat; [ ] = remark or other dose. Shown is part of a subset that was picked to be rich in hits. Unless noted, the call rests on the fitted dose curve; in most records, active means well fitted curve in the direction sought with a large enough effect; inconclusive means small, poorly fitted or top-dose-only effect, or another doubt; inactive means no such curve, though single readings can be large; an effect the other way counts as inactive or inconclusive.
SMILES,RXFP1 ag,NPSR antagonist,TCR act,RXFP1 antagonist,TSHR antagonist,PTHR1 agonist
COc1ccc(C(=O)N/C(=C/c2cccs2)c2nc3ccccc3[nH]2)cc1OC,1.4%,6.6%,1.5%[46.1 µM],-2.1,7.9,-5.1%
CCOC(=O)C1(Cc2cccc(OC)c2)CCN(C/C=C/c2ccc(OC)cc2)CC1,0.0%,36.6%,-4.8%,-81.9*,-1.3,-33.7%
CSc1ccc(CN2CCN(C(=O)CC(C)C)CC2)cc1,2.6%,.,-0.2%,-63.3*,6.4,-22.3%
Cc1nc2ccn(Cc3cccs3)c(=O)c2cc1C(=O)Nc1ccccc1,4.2%,.,.,10.1,.,-16.9%
CC(C)CC(=O)N1CCN(Cc2ccc3ccccc3c2)CC1,0.1%,.,2.9%,8.3,2.3,-27.5%
O=C(c1cccc(Cl)c1)N1c2nc(-c3ccco3)nn2C2(CCCCC2)[C@@H]2CCCC[C@@H]21,0.6%,.,.,-3.9,.,i
CCCCC(CC)CNC(=O)Cc1ccc(-n2c(=O)[nH]c3ccccc3c2=O)cc1 (centres undefined),0.1%,.,.,-0.5,.,-14.5%
COc1ccc(N2C(=O)CCSC23C(=O)N(Cc2ccc(F)cc2)c2ccccc23)cc1 (centres undefined),-0.4%,.,.,-82.0*,.,-21.2%
COc1ccccc1CNC(=O)C1CCN(S(=O)(=O)c2c(C)noc2/C=C/c2cccs2)CC1,5.0%,.,.,15.9,.,-21.4%
O=c1cc(N2CCCCC2)c(-c2ccccc2)nn1Cc1c(Cl)cccc1Cl,-0.4%,10µM*,-4.9%,?,-13.5,-19.3%
Cc1ccc(C(C2=C(O)CC(C)(C)CC2=O)C2C(=O)CC(C)(C)CC2=O)s1 (centres undefined),0.0%,-13.4%[46.1 µM],-0.1%,?,5.3,-70.3%[57.5 µM]
Cc1cc(C)n(-c2nc(SCCN(C)C)c3c4c(sc3n2)CCCC4)n1,4.2%,?,1.3%,-60.9*,-9.8,-4.1%
O=C(Nc1ccc2nc(SCC(=O)N3CCOCC3)sc2c1)c1cccc(Br)c1,1.1%,.,.,-97.8*,.,-49.3%
CC(C)n1c(SCC(=O)N2CCN(C(=O)c3ccco3)CC2)nc2c1c(=O)n(C)c(=O)n2C,14.1µM*,-8.3%,5.1%,16.5,6.3,i
Cc1ccccc1OCC(=O)NC(=S)Nc1ccc2c3c(cccc13)CC2,8.5%,29.3%[46.1 µM],2.2%,3.4,-0.2,i
CC1=CCC2C(=O)N(c3ccc(C(=O)Nc4ccccc4Cl)cc3)C(=O)C2C1 (centres undefined),1.4%,.,-4.7%,-2.6,-81.9*,-1.8%
CCN(CC)CCCN(C(=O)c1ccco1)c1nc(-c2ccc(Cl)cc2)cs1,1.4%,.,2.5%,-96.5*,8.3,i
O=C(N/N=C/c1cccc(O)c1)c1cc(-c2ccc3c(c2)OCO3)n[nH]1,-0.3%,-16.3%,0.9%[46.1 µM],-69.0*,-7.1,-32.3%
CC(=O)OCC(=O)[C@@]12OC3(CCCC3)O[C@@H]1C[C@H]1[C@@H]3CCC4=CC(=O)C=C[C@]4(C)[C@@]3(F)[C@@H](O)C[C@@]12C,3.3%,3.98µM*,0.4%,.,-16.6,i
CC(=O)c1ccccc1NC(=O)CN1C(=O)CS/C1=C\c1nc(-c2ccc(C)cc2)cs1,-0.5%,-11.9%,0.6%,-0.9,0.5,i
Cc1cc(C)cc(OC(C)C(=O)NCCCn2ccnc2)c1 (centres undefined),-0.2%,.,-1.3%,6.9,-103.9*,i
Cc1ccc(C)c(N2CCN(C(=O)C3CCCN(c4ncnc5c4nc4n5CCCCC4)C3)CC2)c1 (centres undefined),2.8%,.,-13.3%,-83.0*,-21.1,-29.2%
CN(C)CCNC(=O)/C(=C/c1ccc(-c2ccc(Cl)cc2Cl)o1)NC(=O)c1ccccc1,-0.9%,?,9.2%[46.1 µM],-69.8*,15.0,i
COCCCNCCCCOc1ccc(OCc2ccccc2)cc1,0.5%,1.1%,-3.3%,-27.7,5.2,i
COc1ccc(-n2nc(C(=O)NCC(=O)Nc3cc(OC)c(OC)c(OC)c3)c3ccccc3c2=O)cc1,2.7%,.,4.4%,3.8,-1.4,-2.5%
SMILES,RXFP1 ag,NPSR antagonist,TCR act,RXFP1 antagonist,TSHR antagonist,PTHR1 agonist
Cc1cc(-c2ccc(N=Nc3c(S(=O)(=O)O)cc4cc(S(=O)(=O)O)cc(N)c4c3O)c(C)c2)ccc1N=Nc1c(S(=O)(=O)O)cc2cc(S(=O)(=O)O)cc(N)c2c1O,-29.1%,.,.,.,-155.0*,.
Cn1nc(C(F)(F)F)c(-c2ccc(Br)cc2)c1NC(=O)Nc1ccc(F)cc1F,5.1%,?,-1.2%,-60.8*,-16.5,-33.4%
CC[n+]1c(/C=C/N(C)c2ccccc2)n(-c2ccccc2)c2ccc(-c3nc4ccccc4s3)cc21,4.4%,.,-1.2%,-60.5*,-98.2*,-30.5%
CC(NCC(=O)NC(=O)NC1CCCC1)c1ccc(Cl)cc1Cl (centres undefined),-2.1%,.,-1.0%,-63.3*,-3.4,i
Cc1ccc(NC(=O)c2cc(S(=O)(=O)N3CCCC(C)C3)cn2C)c(Br)c1 (centres undefined),0.5%,.,.,.,.,-57.7%
COc1ccc(C(=O)Nc2ccccc2C(=O)OCc2cc(=O)n3c4c(sc3n2)CCCC4)cc1,0.7%,.,.,-2.0,.,-1.7%
CCC(=NCCc1c(C)[nH]c2ccc(OC(F)(F)F)cc12)C1=C(O)CC(c2ccccc2)CC1=O (centres undefined),0.4%,10µM*,0.3%,-9.5,-17.6,-7.7%
COc1ccc(CCNC(=O)C(=O)Nc2ccc(C)cc2)cc1OC,1.3%,.,.,.,.,-19.0%
Cc1cccc(C(=O)Nc2cccc(C(=O)OCc3cc(=O)n4c5c(sc4n3)CCCC5)c2)c1,1.1%,.,.,-18.6,.,i
CCCn1c2ccccc2c2cnn(CC(=O)NCC3CCN(Cc4ccccc4C)CC3)c(=O)c21,-0.9%,.,.,-10.4,.,i
CCOC(=O)C1(Cc2cccc(OC)c2)CCN(C/C=C/c2ccccc2)CC1,-2.0%,?,-1.8%,-12.2,-2.7,-26.6%
CCOCCCNC(=O)c1ccc(Cn2c(=S)[nH]c3c([nH]c4ccc(OC)cc43)c2=O)cc1,1.7%,6.9%,1.8%,-36.0,-15.1,-15.9%
COc1cccc(-c2nc(CS(=O)(=O)CC(=O)NC3CCCCCC3)c(C)o2)c1,-3.2%,.,-1.7%,-25.6,-97.0*,-76.5%
COc1cc(C2Nc3cccc4cccc(c34)N2)cc(OC)c1OC(C)=O,0.5%,-6.7%[46.1 µM],0.9%,?,-7.1,-1.0%[57.5 µM]
O=C(CC(=O)c1cc(Cl)ccc1O)c1ccccc1,1.4%,?,.,-19.6,-2.3,-42.1%[57.5 µM]
O=C(CN1C(=O)/C(=C/c2ccccc2Cl)SC1=S)NC1C=CS(=O)(=O)C1 (centres undefined),1.8%,.,-11.8%,-60.9*,-2.7,i
Oc1ccccc1N1CCN(c2ccc3ccccc3n2)CC1,-0.4%,.,0.2%,0.1,-77.5*,-24.4%
